Assay results reported in the supplement of paper PMC10646978.
± gives the standard deviation.

Legend:
Details in all cases: modulator concentration 10 µM
[1] = test system: RAW-Dual (murine macrophage reporter line); assay: NF-kB reporter (SEAP) activity fold change vs agonist alone; higher = enhanced NF-kB activity
Method in brief: (§1)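 RAW-Dual murine macrophage reporter cells were seeded at 50 000 per well in 384-well plates and pre-incubated 1 hour at 37 °C with compound pin-transferred to 10 μM final. After 1 hour, a PRR agonist was added and cells incubated overnight. Supernatant NF-κB (SEAP, QUANTI-Blue, 620 nm absorbance) and IRF (Lucia luciferase, QUANTI-Luc, luminescence) signals were divided by the mean agonist-only control on the same plate to give fold change. Two replicate plates were averaged, with errors by propagation.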

[2] = test system: RAW-Dual (murine macrophage reporter line); assay: IRF reporter (Lucia luciferase) activity fold change vs agonist alone; higher = enhanced IRF activity
Method in brief: as §1

[3] = test system: RAW-Dual (murine macrophage reporter line); assay: viability score (confluency relative to resting cells, overnight) (fraction); higher = more viable, active = viable (0.7 or more)
Method in brief: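 In 384-well plates, RAW-Dual macrophages received compound at a final 10 μM overnight. Two confluency masks were then made with IncuCyte software from IncuCyte images of all imaged wells. The viability score is defined as confluency relative to resting cells. Passing the cutoff required both masks to lie above 70% of resting cells.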

[4] = agonist: CpG ODN 1826 0.5 ug/mL

SMILES	NF-kB reporter [1, 4]	NF-kB reporter ([1]; agonist: LPS 0.1 ug/mL)	NF-kB reporter ([1]; agonist: MPLA […])	IRF reporter ([2]; agonist: 3'3'-cGAMP 10 ug/mL)	IRF reporter ([2]; agonist: LPS 0.1 ug/mL)	IRF reporter ([2]; agonist: MPLA […])	viability score [3]
O=C(NC(=S)Nc1cccc([N+](=O)[O-])c1)c1cccc(I)c1	0.944 ± 0.1	1.08 ± 0.072	0.985 ± 0.044	0.794 ± 0.1	1.09 ± 0.14	1.02 ± 0.17	1 (active)
CCCOc1cccc(C(=O)Nc2cccc(S(N)(=O)=O)c2)c1	1.11 ± 0.13	0.97 ± 0.057	0.945 ± 0.058	0.918 ± 0.039	1.39 ± 0.14	1.05 ± 0.27	1 (active)
CC(=O)OC1(C(C)=O)CCC2C3CC(C)C4=CC(=O)CCC4(C)C3CCC21C (configuration not stated)	1.65 ± 0.4	1.36 ± 0.11	1.29 ± 0.089	0.937 ± 0.045	1.1 ± 0.13	1.23 ± 0.14	0.984 (active)
Cc1ccc(C2(c3ccc(C)cc3)CC2C(=O)Nc2ccccc2)cc1 (configuration not stated)	0.728 ± 0.079	0.905 ± 0.12	1.51 ± 0.071	0.541 ± 0.031	0.835 ± 0.12	0.654 ± 0.12	0.992 (active)
COc1ccc(CC(=O)N2CCCc3ccccc32)cc1OC	0.909 ± 0.078	0.778 ± 0.054	1.01 ± 0.09	0.973 ± 0.046	1.41 ± 0.1	1.6 ± 0.17	1.02 (active)
CC(=NNC(N)=S)C1=CC(C)(C)CCC1	0.744 ± 0.061	0.985 ± 0.062	1.06 ± 0.13	0.462 ± 0.012	1.17 ± 0.19	0.978 ± 0.2	1.01 (active)
Clc1ccc2nsnc2c1NC1=NCCN1 [Prestw-1182]	1.14 ± 0.1	1.06 ± 0.085	0.958 ± 0.044	0.965 ± 0.044	0.93 ± 0.05	1.01 ± 0.13	0.995 (active)
Nc1ccc(OCc2ccccc2)cc1	0.977 ± 0.16	1.01 ± 0.1	0.995 ± 0.12	0.635 ± 0.024	1.03 ± 0.1	1.16 ± 0.17	1.01 (active)
COc1ccc(C2CNC(=O)C2)cc1OC1CCCC1 (configuration not stated)	2.76 ± 0.37	2.2 ± 0.43	1.63 ± 0.1	0.942 ± 0.03	0.963 ± 0.18	1.17 ± 0.089	0.973 (active)
Cc1cc(=O)[nH]c(=S)[nH]1	1.04 ± 0.09	1.02 ± 0.11	1 ± 0.035	0.99 ± 0.073	0.969 ± 0.084	1.01 ± 0.08	1 (active)
COS(=O)(=O)[O-].C[N+]1(C)CCC(=C(c2ccccc2)c2ccccc2)CC1	1.35 ± 0.061	1.09 ± 0.093	1.76 ± 0.32	0.849 ± 0.047	0.979 ± 0.15	0.823 ± 0.18	0.958 (active)
COC(=O)C1=CN(CC2CCCO2)C=C(C(=O)OC)C1c1cccc(OC)c1 (configuration not stated)	1.36 ± 0.25	0.859 ± 0.065	1.29 ± 0.13	0.943 ± 0.034	0.947 ± 0.045	0.879 ± 0.13	0.994 (active)
CCC(C(=O)N1CC(Nc2cnccn2)C1)c1ccccc1 (configuration not stated)	0.995 ± 0.052	1.06 ± 0.12	0.996 ± 0.14	1.03 ± 0.067	1.24 ± 0.085	1.19 ± 0.09	0.984 (active)
COC(=O)c1cc(NC(=O)c2cc(OC)c(OC)cc2[N+](=O)[O-])cc(C(=O)OC)c1	0.99 ± 0.1	1.03 ± 0.057	0.913 ± 0.074	0.999 ± 0.063	1.59 ± 0.19	1.22 ± 0.091	1.01 (active)
OCCN(CCO)CC(O)Cn1c2ccc(Br)cc2c2cc(Br)ccc21 (configuration not stated)	0.301 ± 0.024	0.484 ± 0.035	0.617 ± 0.06	0.742 ± 0.024	1.42 ± 0.24	1.35 ± 0.15	0.94 (active)
N#Cc1ccnc(N2C(=O)CC[C@H]2C(=O)N(c2cncc(F)c2)[C@H](C(=O)NC2CC(F)(F)C2)c2ccccc2Cl)c1	1.26 ± 0.3	1.04 ± 0.07	1.26 ± 0.08	1.09 ± 0.055	1.28 ± 0.2	1.17 ± 0.12	1 (active)
O=C(O)CCc1nc(-c2ccccc2)c(-c2ccccc2)o1	1.05 ± 0.079	0.998 ± 0.066	1.03 ± 0.023	0.931 ± 0.055	0.976 ± 0.12	1.03 ± 0.15	0.991 (active)
Cc1ncc(CC(=O)N2CCC(c3ccccc3F)S(=O)(=O)CC2)s1 (configuration not stated)	0.93 ± 0.041	0.961 ± 0.1	0.959 ± 0.053	0.983 ± 0.074	0.985 ± 0.14	0.998 ± 0.27	1.01 (active)
CCN1CCN(Cc2c(O)ccc3c2OC(=Cc2ccc(C)cc2)C3=O)CC1	1.05 ± 0.078	1.03 ± 0.14	1.2 ± 0.028	0.945 ± 0.058	0.967 ± 0.12	1.06 ± 0.13	0.995 (active)
CCC1=C(C)CN(C(=O)NCCc2ccc(S(=O)(=O)NC(=O)N[C@H]3CC[C@H](C)CC3)cc2)C1=O	1.08 ± 0.085	1.08 ± 0.062	1.03 ± 0.066	1.22 ± 0.23	0.95 ± 0.067	0.915 ± 0.14	0.996 (active)
CCOC(=O)C1=C(C)NC(C)=C(C(=O)OCC)C1c1ccc(F)cc1	0.796 ± 0.067	0.729 ± 0.059	1.8 ± 0.067	1.05 ± 0.037	0.987 ± 0.059	4.4 ± 0.55	0.244 (inactive)
CC(C)(C)NC[C@H](O)COc1nsnc1N1CCOCC1.O=C(O)/C=C\C(=O)O	1.19 ± 0.2	1.13 ± 0.43	0.917 ± 0.056	0.906 ± 0.031	1.3 ± 0.34	1.21 ± 0.14	0.992 (active)
CC(C)(C(=O)O)c1ccc(C(O)CCCN2CCC(C(O)(c3ccccc3)c3ccccc3)CC2)cc1.Cl (configuration not stated)	1.47 ± 0.22	1.28 ± 0.39	1.01 ± 0.067	0.924 ± 0.029	1.05 ± 0.48	1.19 ± 0.09	0.983 (active)
Cc1cc(CNC(=O)CCc2ccc(S(C)(=O)=O)cc2)c(C)o1	1.24 ± 0.44	1.03 ± 0.084	1.04 ± 0.066	0.928 ± 0.046	0.97 ± 0.18	1 ± 0.11	0.999 (active)
Oc1nc[nH]n1	1.05 ± 0.087	0.927 ± 0.067	1.02 ± 0.022	1 ± 0.06	0.923 ± 0.04	0.838 ± 0.074	1 (active)
COCCn1c(C)cc(C(=O)CSc2ncnc3sc4c(c23)CCC4)c1C	0.991 ± 0.067	1.11 ± 0.12	1.02 ± 0.079	1.04 ± 0.036	1.43 ± 0.12	1.16 ± 0.12	0.994 (active)
